Compound activity (PubChem)
An excerpt weighted towards active compounds, which were near 9.2% of everything screened.
ELG1 genotox: qHTS screen for small molecules that induce genotoxicity in human embryonic kidney (HEK293T) cells expressing luciferase-tagged ELG1; HEK293T ELG1-luciferase reporter, luminescence, 16 h; Potency, µM (top dose mostly 46 µM), for inactives: top-dose activity change, positive = activation, hits mostly activators; 330,000 tested, 1.3% active; also: % of control where 0% means no effect; nearly all actives have a fitted effect of over 60% in size
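Luminescence read-out: rising ELG1-luciferase signal, reflecting elevated ELG1 protein under genetic stress, flags genotoxic compounds. Cells were treated for 16 hr at 37 °C before ONE-Glo detection.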
ELG1 DNA repair: qHTS screen for small molecules that inhibit ELG1-dependent DNA repair in human embryonic kidney (HEK293T) cells expressing luciferase-tagged ELG1; AID 504467, 2011; 330,000 tested, 2.3% active; HEK293T ELG1-luciferase reporter, luminescence, 16 h; DNA damage induced by 5-fluorouridine; Potency, µM (highest dose often 46.1 µM), inactives show at the highest dose activity change, negative = inhibition, most hits filed as inhibitors; also: % is scaled to controls: 0 for no effect and ±100 for the full control effect; nearly all actives have a fitted effect of over 55% in size
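Reporter activity after DNA damage by 5-fluorouridine is monitored. Compound-treated cells incubate 16 hr at 37 °C, then ONE-Glo is added for 30 min before luminescence reading.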
Rab9 promoter act: qHTS Assay for Rab9 Promoter Activators. Huh7 Rab9 promoter-luciferase reporter, luminescence, 24 h. Potency, µM (series often up to 9.22 µM), without a hit: at the highest dose activation, negative = inhibition, usual class: activators. 320,000 tested, 2.8% active. AID 485297, 2010; also: % of control where 0% means no effect; nearly all actives have a fitted effect of over 60% in size
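Steps: seed 1500 Huh7 Rab9-luc cells per well, rest 2 h at 37 °C; add compound in DMSO; incubate 24 h; add luciferase reagent, 10 min ambient; read luminescence.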
SMN2 splice enh: qHTS Assay for Enhancers of SMN2 Splice Variant Expression | 210,000 tested, 2.8% active | HEK293 SMN2-luciferase splicing reporter, luminescence, 30-36 h | AID 1458, 2008 | Potency, µM (highest dose often 46.1 µM), for inactives: at the top dose activity change, positive = activation, usual class: activators; also: % of control where 0% means no effect; nearly all actives have a fitted effect of over 55% in size
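qHTS luciferase splicing reporter: luminescence rises when SMN2 exon 7 is included in transfected HEK293 cells. Compound exposure lasted 30-36 h at 37C, with 4.5 mM final sodium butyrate as control, followed by a ONE-Glo read.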
FLuc modulator: qHTS profiling assay for firefly luciferase inhibitor/activator using purifed enzyme and Km concentrations of substrates (counterscreen for miR-21 project); purified FLuc, Km substrates, luminescence inhibition; 360,000 tested, 6.9% active; AID 588342, 2011; Potency, µM (titrated, usually from 57.5 µM), for inactives: top-dose activity change, negative = inhibition, actives largely listed as inhibitors;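 also: plate controls were vehicle for no effect and reference inhibitor for full effect; nearly all actives have a fitted effect of over 55% in size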
Target sequence (P08659 whole entry, looked up): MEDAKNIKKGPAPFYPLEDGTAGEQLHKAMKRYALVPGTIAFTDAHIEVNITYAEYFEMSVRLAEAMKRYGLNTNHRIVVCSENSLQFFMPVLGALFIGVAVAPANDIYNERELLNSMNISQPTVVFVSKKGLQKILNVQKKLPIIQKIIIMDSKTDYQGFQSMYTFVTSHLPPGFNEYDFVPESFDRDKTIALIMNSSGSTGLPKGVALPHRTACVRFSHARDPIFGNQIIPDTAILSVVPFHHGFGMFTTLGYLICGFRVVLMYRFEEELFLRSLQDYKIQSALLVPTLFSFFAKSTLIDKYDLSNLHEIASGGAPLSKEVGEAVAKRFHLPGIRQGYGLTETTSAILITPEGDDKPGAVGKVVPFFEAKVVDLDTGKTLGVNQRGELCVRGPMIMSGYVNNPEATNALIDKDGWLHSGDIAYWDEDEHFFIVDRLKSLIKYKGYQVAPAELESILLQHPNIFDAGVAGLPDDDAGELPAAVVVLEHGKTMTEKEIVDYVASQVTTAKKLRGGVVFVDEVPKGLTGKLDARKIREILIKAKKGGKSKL
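Biochemical qHTS of compounds, final roughly 60 µM downward over six points, against 10 nM purified firefly luciferase using Km concentrations of substrates (10 uM D-luciferin, 10 uM ATP) in Tris acetate pH 7.5 buffer; luminescence output.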
NPC1 promoter act: qHTS Assay for NPC1 Promoter Activators. Huh7 NPC1 promoter luciferase reporter, 24 h. Potency, µM (highest dose often 9.22 µM), for the others: at the top dose activation, usual class: activators. 320,000 tested, 2.4% active. AID 485313, 2010; also: % of control where 0% means no effect; nearly all actives have a fitted effect of over 60% in size
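Huh7 cells stably carrying NPC1 promoter–luciferase, plated in Opti-MEM with 10% FBS for 2 h, were exposed to compound in DMSO for 24 h at 37 °C; luciferase reagent was added for 10 min and luminescence read.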
Starred values were filed as active, the others as inactive; ? = inconclusive; . = no result shown; [ ] = dose if it differs, or a comment. Calls follow the shape of the dose curve; as a rule, active = well fitted curve in the direction sought with a large enough effect; inconclusive = small, poorly fitted or top-dose-only effect, or another doubt; inactive = no such curve, though single readings can be large; an effect the other way counts as inactive or inconclusive. Potency is read from the fitted curve at half-maximal effect.

SMILES	ELG1 genotox	ELG1 DNA repair	Rab9 promoter act	SMN2 splice enh	FLuc modulator	NPC1 promoter act
CC1CCc2c(sc(NC(=O)CSc3nc(N)cc(=O)[nH]3)c2C(N)=O)C1 (stereo not drawn)	-1%	-9%	-4%	.	17µM*	-7%
Cc1cc(C)c(C)c(OCC(=O)O/N=C(\N)c2cccnc2)c1	-5%	-2%	0%	.	6%	-5%
COc1ccc(-c2cc(-c3ccccc3)nc3c2COc2ccc(F)cc2-3)cc1	.	.	.	-2%	-6%	.
Oc1ccc(/C=N/Nc2ccc3ccccc3c2)c(O)c1	19%	?	1%	7%	19µM*	9%
Cc1nnc(SCC(=O)Nc2nsc(-c3ccc(C(C)(C)C)cc3)n2)s1	3.3µM*	?	1.4µM*	11µM*	11µM*	1.4µM*
Cc1nnc(SCC(=O)Nc2ccccc2NC(=O)CSc2nnc(C)s2)s1	.	.	.	-10%	-1%	.
Cc1cccc(NS(=O)(=O)c2ccc3c(c2)NC(=O)CO3)c1C	0%	-2%	-1%	.	2%	17%
COc1ccc(-c2noc(N3CCC(C(=O)Nc4ccccc4OC)CC3)n2)cc1	0%	23µM*	24%	.	?	-5%
Cc1cccc(/C=C/C(=O)c2ccc(N3CCOCC3)cc2)c1	9%	-10%	0%	-29%	21µM*	-3%
CCc1nc2ccc(C(=O)NCCc3ccc(OC)c(OC)c3)cc2nc1CC	-4%	-13%	-2%	.	-2%	3%
CCN(CC)S(=O)(=O)c1cc(-c2nnc(-c3ccc(Br)cc3)o2)ccc1Br	0%	?	-5%	-62%	-7%	-4%
Cc1ccc(N=C/C(C(=O)C(F)(F)F)=C(\O)c2cccs2)cc1	?	?	1.8µM*	?	13µM*	1.8µM*
Cc1ccccc1Cn1ccc(NC(=O)c2cc3ncc(Br)cn3n2)n1	0%	?	-2%	2%	11µM*	-2%
COc1ccc(CCNC(=O)c2ccc(CN3CCOCC3)cc2)cc1	1%	-11%	-3%	-15%	?	12%
CC(C)OC(=O)NCCOC(=O)Nc1cccc(Cl)c1	-3%	-8%	7%	-34%	-5%	-6%
COc1cc(NC(=O)c2cc([N+](=O)[O-])ccc2NC(=O)CNC2CCCCC2)cc(OC)c1	-22%	21µM*	-4%	.	2%	-3%
CCCC(=O)NC(=S)Nc1ccc(N2CCN(C(=O)c3cccs3)CC2)cc1	-15%	16µM*	-11%	-6%	-5%	-2%
O=C(OCc1nc2ccccc2s1)c1ccccc1O	?	?	24%	-4%	8.5µM*	7%
Cc1coc2c(C)c3oc(=O)c(CCC(=O)N4CCCCC4)c(C)c3cc12	.	.	.	-8%	-13%	.
O=C(COc1ccc(Cl)cc1)Nc1ccc2nc(SCC(=O)N3CCCC3)sc2c1	.	.	.	.	-15%	.
COc1ccc(C(=O)Nc2nc3n(n2)C(c2ccc(F)cc2)C=C(c2ccc(Cl)cc2)N3)cc1 (stereo not drawn)	.	.	.	.	-14%	.
Cc1ccc(-c2nn3c(C)nnc3c3ccccc23)cc1S(=O)(=O)NC(C)(C)CO	21µM*	?	-11%	?	5%	-7%
O=C(/C=C/c1ccc([N+](=O)[O-])cc1)NCc1ccccn1	1%	-2%	-4%	-11%	-1%	-2%
Cc1cc(N=Nc2ccc(Cl)cc2)cc(CN2CCOCC2)c1O	-3%	-8%	0%	.	17µM*	-4%
CN(C)c1ccc(/C=C/c2ccc3ccccc3n2)cc1	?	?	?	.	0.067µM*	-18%
SMILES	ELG1 genotox	ELG1 DNA repair	Rab9 promoter act	SMN2 splice enh	FLuc modulator	NPC1 promoter act
CC(=O)c1ccc(N2CCN(C(=O)CCCCn3c(=O)[nH]c4ccccc4c3=O)CC2)cc1	.	.	.	.	2%	.
Nc1n[nH]c(N)c1N=Nc1cccc(F)c1	5%	13%	-3%	18%	24µM*	2%
CCOC(=O)N1CCN(C(=O)c2noc3c2COc2ccccc2-3)CC1	?	?	?	.	13µM*	?
N#Cc1c(NC(=O)c2ccco2)sc2c1CCC2	-1%	?	5%	.	-1%	-6%
Cc1ccc(S(=O)(=O)Nc2ccccc2-c2nc3ccccc3[nH]c2=O)cc1	1%	-16%	-3%	.	1%	-3%
COc1ccc2c(c1)c1ncn(Cc3ccco3)c(=O)c1n2C	-7%	16µM*	1%	-7%	?	6%
CN(CCOc1ccccc1)C(=O)c1ccc(N2CCCC2)c([N+](=O)[O-])c1	-6%	-1%	11%	.	-5%	7%
Cc1ccc([N+](=O)[O-])cc1S(=O)(=O)Nc1cccc(-c2ccc(N3CCCC3)nn2)c1	1%	?	15%	.	19µM*	18%
Cc1c2cnn(CC(=O)N3CCN(c4ccc(F)cc4)CC3)c(=O)c2c(C)n1Cc1ccccc1F	.	.	.	-2%	-19%	.
CN1CCN(c2ccc(-c3nc(-c4ccccc4)no3)cc2[N+](=O)[O-])CC1	.	.	.	.	-12%	.
COc1cccc(CCNc2ncnc3c2nnn3C)c1	.	.	.	.	-6%	.
COc1ccc(N2C(=O)C(Cl)=C(NCc3ccccc3)C2=O)cc1	12%	25%	6%	0%	21µM*	-1%
COc1ccc2nc(NC(=O)c3cc(=O)c4cc(C)c(C)cc4o3)sc2c1	.	.	.	0%	-14%	.
COc1ccc(N2CCN(Cc3cccn3-c3nnc(N4CCN(C5CCCCC5)CC4)s3)CC2)cc1	.	.	.	.	-5%	.
O=C(N/N=C/C(Br)=C\c1ccccc1)c1ccco1	?	?	4µM*	.	3µM*	2.5µM*
CCN1CCN(c2ccc(NC(=O)c3ccco3)cc2)CC1	?	?	?	.	27µM*	?
COc1ccccc1NC(=O)c1ccc2c(c1)C(=O)N(c1ccccc1OC)C2=O	6%	-12%	-5%	.	?	-1%
CCCCN1c2ccccc2N(CCCO)c2cc(C)nnc21	-2%	14%	3%	13%	12µM*	13%
N#C/C(=C/C=C/c1ccccc1)C(=O)Nc1ccccc1	-12%	5.8µM*	-1%	-39%	-2%	0%
COc1ccc(-c2cc(C(=O)Nc3c(Cl)cccc3Cl)no2)cc1OC	.	.	.	-34%	?	.
COc1cccc2cc(C(=O)NCc3ccc(C)cc3)c(=O)oc12	2%	5%	-5%[1.84 µM]	.	-2%	-3%
Cc1cccc(-c2nnc(SCC(=O)N3CCCC3)o2)c1	?	?	4µM*	.	27µM*	3.5µM*
